Experimental data from PubChem BioAssay (NCATS).
Results filed as inconclusive are left out. Calls of active or inactive are those of the source. The call rests on the fitted dose curve; in most records, active means well fitted curve in the direction sought with a large enough effect; inconclusive means small, poorly fitted or top-dose-only effect, or another doubt; inactive means no such curve, though single readings can be large; an effect the other way counts as inactive or inconclusive.

Assays:
[1] = tested on: Zika virus NS2B-NS3 protease (linked construct); assay: Primary screen NINDS Rhodamine qHTS for Zika virus inhibitors (AID 1347160); further: nearly all actives have a fitted effect of over 55% in size; further: potency means the concentration at half of the fitted maximal effect
Summary of the method: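 Rhodamine110-peptide cleavage (1.5 µM substrate) by 25 nM linked NS2B-NS3 enzyme at pH 8.0 (Tris, Tween 20), after 15 min RT preincubation with compounds; 15-min fluorescence change normalized to controls and Hill-fitted.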

[2] = OV-KATE Cancer Cell Toxicity qHTS against the NCATS CANVASS Library (AID 1347345); further: potency means the concentration at half of the fitted maximal effect; on activity change, negative = cytotoxicity: on the % scale 0 is the no-effect control and ±100 the full control effect
Summary of the method: (§1)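 ATP content after 72 h treatment, detected by CellTiter-Glo luminescence (15min room-temperature development), reflects cell viability. Wells contained 1000 cells and received compounds at 11 concentrations.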

[3] = HPAF-II Cancer Cell Toxicity qHTS against the NCATS CANVASS Library (AID 1347346); further: nearly all actives have a fitted effect of over 55% in size; further: potency means the concentration at half of the fitted maximal effect; on activity change, negative = cytotoxicity: series mostly up to about 38 µM; on the % scale 0 is the no-effect control and ±100 the full control effect
Summary of the method: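 1000 HPAF-II cells/well; 4 h pre-incubation; 11-pnt compound titration; 72 h, 37 degrees C/5% CO2; CellTiter-Glo, 15 min RT; luminescence read.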

[4] = U-118MG Cancer Cell Toxicity qHTS against the NCATS CANVASS Library (AID 1347351); further: potency means the concentration at half of the fitted maximal effect; on activity change, negative = cytotoxicity: series mostly up to about 38 µM; on the % scale 0 is the no-effect control and ±100 the full control effect
Summary of the method: as §1

[5] = HPAF-II 24hr Apoptosis Induction qHTS against the NCATS CANVASS Library (AID 1347356); further: 0% is about no effect
Summary of the method: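 500 HPAF-II cells/well; compounds in 11-pnt qHTS; 24 h, 37 C/5% CO2; Caspase-Glo 3/7 added, 15 min RT dark; luminescence read. Doxorubicin control.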

[6] = HEK293 18hr Apoptosis Induction qHTS against the NCATS CANVASS Library (AID 1347357); further: 0% is about no effect
Summary of the method: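 Cells seeded at 500/well in DMEM + 10% FBS. Compounds pinned, 11 concentrations. 18 h, 37 degrees C/5% CO2. Caspase-Glo 3/7 added, 15 min RT dark, luminescence read.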

[7] = HPAF-II 12hr Apoptosis Induction qHTS against the NCATS CANVASS Library (AID 1347358); further: 0% is about no effect
Summary of the method: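 Caspase-Glo 3/7 luminescence (DEVD substrate) reports caspase activity in HPAF-II cells after 12 h compound treatment at 37 degrees C. Compounds were tested in an 11-point series. Doxorubicin served as control.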

[8] = HEK293 24hr Apoptosis Induction qHTS against the NCATS CANVASS Library (AID 1347359); further: potency means the concentration at half of the fitted maximal effect; on activation: 0% is about no effect
Summary of the method: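 HEK293 cells, 500 per well, exposed to an 11-point compound series for 24 hours at 37 degrees C. Caspase 3/7 activity read by Caspase-Glo luminescence (DEVD substrate) after 15 min at room temperature.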

[9] = HEK293 12hr Apoptosis Induction qHTS against the NCATS CANVASS Library (AID 1347361); further: 0% is about no effect
Summary of the method: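 Cells are seeded, dosed with an 11-point compound series and incubated 12 hours. Caspase-3/7 activity is detected by luminescent DEVD-substrate reagent after 15 minutes at room temperature.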

[10] = biological target: Luciferin 4-monooxygenase (Photinus pyralis) (UniProt P08659); assay: Firefly luciferase counterscreen qHTS: Assay Interference Panel against the NCATS CANVASS Library (AID 1347363); further: series mostly up to about 57 µM; 0% is about no effect
Sequence of Luciferin 4-monooxygenase (Photinus pyralis) (P08659 whole entry, looked up): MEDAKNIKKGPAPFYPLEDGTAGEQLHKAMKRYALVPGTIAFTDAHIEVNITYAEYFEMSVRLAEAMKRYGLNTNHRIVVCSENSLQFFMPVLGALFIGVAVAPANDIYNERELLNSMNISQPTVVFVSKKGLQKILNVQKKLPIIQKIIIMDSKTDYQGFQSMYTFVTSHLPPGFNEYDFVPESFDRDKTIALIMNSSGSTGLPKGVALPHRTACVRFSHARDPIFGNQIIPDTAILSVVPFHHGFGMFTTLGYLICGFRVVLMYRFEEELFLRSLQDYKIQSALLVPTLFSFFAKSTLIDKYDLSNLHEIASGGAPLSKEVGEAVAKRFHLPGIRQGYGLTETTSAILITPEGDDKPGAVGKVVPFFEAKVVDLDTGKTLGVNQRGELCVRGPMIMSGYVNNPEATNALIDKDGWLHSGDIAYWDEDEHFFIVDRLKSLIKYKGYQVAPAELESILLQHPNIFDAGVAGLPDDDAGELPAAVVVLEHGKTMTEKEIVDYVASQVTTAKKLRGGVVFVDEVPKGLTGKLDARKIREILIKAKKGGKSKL
Summary of the method: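 Purified P. pyralis luciferase (0.04 ug/mL, 4x reagent) added to Tris-acetate buffer with 0.013 mM D-luciferin, 0.013 mM ATP and 13.3 mM Mg-acetate; compounds preincubated 15 min, then luminescence read after 5 min, RT.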

[11] = KB-3-1 Cancer Cell Toxicity qHTS against the NCATS CANVASS Library (AID 1347366); further: nearly all actives have a fitted effect of over 75% in size; further: potency means the concentration at half of the fitted maximal effect; on activity change, negative = cytotoxicity: series mostly up to about 46 µM; on the % scale 0 is the no-effect control and ±100 the full control effect
Summary of the method: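 Luminescence from CellTiter-Glo (10 min, room temperature) measured KB-3-1 viability after 72 hr compound exposure at 37C. Cells were seeded at 500/well and tested in an 11-point series.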

[12] = qHTS for ATAD5 Agonist screened against the NCATS CANVASS Library (AID 1347367);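 further: luciferase reporter driven by ATAD5 which rises upon DNA damage; 0% is about no effect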
Summary of the method: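 HEK293T-ATAD5 luc reporter; 2000 cells/well; 5hr settle; cpd 11-pt qHTS; 16hr 37C 5% CO2 dark; viability by CellTiter-Fluor (AFC fluorescence); then luciferase luminescence, 30min RT.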

[13] = MCF7 Cancer Cell Toxicity qHTS against the NCATS CANVASS Library (AID 1347369); further: potency means the concentration at half of the fitted maximal effect
Summary of the method: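 Cells seeded at 500/well, then compound pinned. Plates incubated 72 hr at 37C, 5% CO2. CellTiterGlo added; luminescence read.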

[14] = qHTS for ATAD5 Antagonist screened against the NCATS CANVASS Library (AID 1347370); further: nearly all actives have a fitted effect of over 65% in size; further: potency means the concentration at half of the fitted maximal effect
Summary of the method: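 HEK293T-ATAD5 luc reporter, 2000 cells/well; 5hr attach; cpd + 10 uM 5-FUrd; 16hr 37C, 5% CO2. Readouts: CellTiter-Fluor fluorescence (1hr), then Amplite luciferase luminescence (30min RT).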

[15] = J3T Cancer Cell Toxicity qHTS against the NCATS CANVASS Library (AID 1347371); further: potency means the concentration at half of the fitted maximal effect
Summary of the method: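 Dog glioma J3T, 500 cells/well; cpd 11-pt qHTS; 72 hr, 37C/5% CO2; CellTiterGlo ATP luminescence readout.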

[16] = biological target: Nuclear receptor subfamily 1 group I member 3 (Homo sapiens) (UniProt Q14994); assay: qHTS for Constitutive Androstane Receptor (CAR) Antagonist screened against the NCATS CANVASS Library (AID 1347372); further: potency means the concentration at half of the fitted maximal effect
Sequence of Nuclear receptor subfamily 1 group I member 3 (Homo sapiens) (Q14994 whole entry, looked up): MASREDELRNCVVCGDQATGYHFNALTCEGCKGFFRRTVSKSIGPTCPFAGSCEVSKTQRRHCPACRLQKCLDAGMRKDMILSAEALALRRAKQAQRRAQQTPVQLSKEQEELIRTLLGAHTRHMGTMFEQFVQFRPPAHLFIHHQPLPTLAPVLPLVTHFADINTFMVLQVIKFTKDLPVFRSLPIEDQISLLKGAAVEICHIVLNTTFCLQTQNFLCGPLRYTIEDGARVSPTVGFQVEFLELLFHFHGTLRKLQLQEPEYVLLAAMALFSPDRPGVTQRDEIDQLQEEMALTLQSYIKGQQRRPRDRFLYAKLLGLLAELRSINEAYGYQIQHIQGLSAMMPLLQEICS
Summary of the method: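 Luminescence readout (ONE-Glo, 30 min RT) of CYP2B6-2.2kb reporter in HepG2-hCAR cells after 24hr, 37C treatment with compound against 50 nM CITCO; CellTiter-Fluor viability read beforehand.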

[17] = biological target: Nuclear receptor subfamily 1 group I member 3 (Homo sapiens) (UniProt Q14994); assay: qHTS for Constitutive Androstane Receptor (CAR) Agonist screened against the NCATS CANVASS Library (AID 1347373);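 further: every well also contained 1.5 µM PK11195 alongside the test compound; 0% is about no effect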
Summary of the method: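 Luciferase read-out (ONE-Glo, 30 min RT) of CYP2B6-2.2kb promoter activity in double-stable HepG2-hCAR cells after 24hr compound exposure with 1.5uM PK11195 present; viability measured first by CellTiter-Fluor.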

[18] = 10-beta competent E. coli microbial cell viability qHTS against the NCATS CANVASS Library (AID 1347376); further: series mostly up to about 46 µM; 0% is about no effect
Summary of the method: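 Luminescence from BacTiter-Glo ATP detection served as the viability read-out; bacteria (0.2 OD) had been incubated overnight at 37C with pin-transferred compounds at 11 concentrations.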

[19] = Inflammasome Signaling qHTS Counterscreen: IL-1-beta AlphaLISA counterscreen against the NCATS CANVASS Library (AID 1347381);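 further: cell-free check with purified IL-1β in medium and no THP-1 cells; series mostly up to about 57 µM; 0% is about no effect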
Summary of the method: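 Here, no cellular stimulation occurs; compounds in an 11-point series meet 4 pg purified IL-1-beta directly. Bead-based AlphaLISA detection follows (1 h acceptor/antibody, then 30 min donor, dark, room temperature), with excitation at 680 nm.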

[20] = Viability qHTS for inhibitors of the SERCaMP assay screened against the NCATS CANVASS Library (AID 1347400); further: nearly all actives have a fitted effect of over 70% in size; further: potency means the concentration at half of the fitted maximal effect
Summary of the method: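 CellTiter-Glo luminescence readout after 48 h compound exposure (11-pnt qHTS series) of SH-SY5Y-GLuc SERCaMP MJH297 cells seeded at 1000 cells/well; bortezomib positive control.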

CC1(C)CCC[C@]2(C)[C@@H]1CC[C@@]13C[C@@H](CC[C@H]12)C(C)(O)C3 (some centres undefined)
inactive: Potency [2] | Potency [3] | Potency [4] | outcome [5] | Potency [6] | Potency [7] | Potency [8] | Potency [9] | Potency [10] | Potency [11] | Potency [12] | Potency [13] | Potency [14] | Potency [15] | Potency [16] | outcome [17] | outcome [18] | outcome [19] | Potency [20]
active: Potency [1] 44 µM

O=C(O)CC1OCc2c(O)cccc21 (centres undefined)
inactive: Potency [1] | Potency [2] | Potency [3] | Potency [4] | outcome [5] | Potency [6] | Potency [7] | Potency [8] | Potency [9] | Potency [10] | Potency [11] | Potency [12] | Potency [13] | Potency [14] | Potency [15] | Potency [16] | outcome [17] | outcome [18] | outcome [19] | Potency [20]

CO[C@H]1/C=C/CC[C@@H](S[C@@H]2O[C@H](CO)[C@@H](O)[C@H](O)[C@H]2O)CC(=O)O[C@@H](/C(C)=C/[C@H](C)C(=O)CCCC2CC(=O)NC(=O)C2)[C@@H](C)[C@@H]1O
inactive: Potency [1] | outcome [5] | Potency [6] | Potency [7] | Potency [8] | Potency [9] | Potency [10] | Potency [12] | outcome [18] | outcome [19]
active: Potency [2] 3.75 µM | Potency [3] 8.41 µM | Potency [11] 20.9 µM | Potency [14] 4.17 µM | Potency [16] 14.8 µM | Potency [20] 12 µM

COc1ccc2oc3c(OC)c(OC)c(OC)c(OC)c3c(=O)c2c1
inactive: Potency [1] | activity change, negative = cytotoxicity [2] -4.56% [at 7.64 µM] | activity change, negative = cytotoxicity [3] -3.19% [at 7.64 µM] | activity change, negative = cytotoxicity [4] 3.45% [at 7.64 µM] | caspase activation [5] 1.51% [at 9.19 µM] | caspase activation [6] 2.9% [at 9.19 µM] | caspase activation [7] 5.91% [at 9.19 µM] | activation [8] -1% [at 9.19 µM] | caspase activation [9] 10.6% [at 9.19 µM] | activity change, negative = inhibition [10] -22.3% [at 11.5 µM] | activity change, negative = cytotoxicity [11] -8.69% [at 9.19 µM] | activation [12] 0.941% [at 9.19 µM] | activity change, negative = cytotoxicity [13] 0.434% [at 9.17 µM] | activity change, negative = inhibition [14] -20.5% [at 9.19 µM] | activity change, negative = cytotoxicity [15] -8.53% [at 9.19 µM] | activity change, negative = inhibition [16] 22.2% [at 9.19 µM] | activation [17] 7.45% [at 9.19 µM] | activity change, negative = cytotoxic [18] -7.99% [at 9.19 µM] | activity change, negative = inhibition [19] 10.5% [at 11.5 µM] | activity change, negative = cytotoxicity [20] -11.8% [at 18.4 µM]

CN1CC[C@]2(c3cccc4c3N[C@@H]3N(C)CC[C@]43[C@@]34CCN(C)[C@@H]3Nc3c([C@]56CCN(C)[C@H]5Nc5ccccc56)cccc34)c3ccccc3N[C@H]12
inactive: Potency [1] | outcome [5] | Potency [6] | Potency [8] | Potency [9] | Potency [10] | Potency [12] | outcome [17]
active: Potency [2] 8.38 µM | Potency [3] 8.41 µM | Potency [4] 6.68 µM | Potency [11] 4.69 µM | Potency [13] 2.34 µM | Potency [14] 9.33 µM | Potency [15] 2.64 µM | Potency [16] 26.3 µM | Potency [20] 4.8 µM

C=C[C@]1(C)CC[C@@H]([C@H](C)C(=O)/C=C/C(C)C)O1
inactive: Potency [1] | Potency [2] | Potency [3] | Potency [4] | outcome [5] | Potency [6] | Potency [7] | Potency [8] | Potency [9] | Potency [10] | Potency [11] | Potency [12] | Potency [13] | Potency [14] | Potency [15] | Potency [16] | outcome [17] | outcome [18] | outcome [19] | Potency [20]

CO[C@@H]1[C@H](O)[C@@H](C)O[C@@H](OC[C@H]2/C=C/C=C/C(=O)C(C)C[C@H](C)C(O[C@@H]3O[C@H](C)CC4(OC(=O)O[C@@H]4C)C3O)[C@@H](C)/C=C/C(=O)OC2C)[C@@H]1OC (some centres undefined)
inactive: Potency [2] | Potency [3] | Potency [4] | outcome [5] | Potency [6] | Potency [7] | Potency [8] | Potency [9] | Potency [10] | Potency [11] | Potency [12] | Potency [13] | Potency [15] | Potency [16] | outcome [17] | outcome [18] | outcome [19] | Potency [20]
active: Potency [1] 49.3 µM

CC(C)=CCC[C@@H](C)[C@@H]1CC[C@@]2(C)C[C@H]3C(C)=CC(=O)[C@@H]3/C(C=O)=C\C[C@H]12
inactive: Potency [10] | Potency [12] | outcome [17] | outcome [18] | outcome [19]
active: Potency [1] 44 µM | Potency [2] 9.41 µM | Potency [3] 5.95 µM | Potency [4] 7.49 µM | Potency [8] 26.4 µM | Potency [11] 10.5 µM | Potency [20] 42.8 µM

CO[C@@H]1C[C@@H](C[C@H]2CC[C@H](C)[C@H]([C@@H](C)C(=O)O)O2)O[C@]2(O[C@](C)([C@H]3CC[C@@](C)([C@@H]4O[C@@H]([C@H]5O[C@](C)(O)[C@H](C)C[C@@H]5C)C[C@@H]4C)O3)C[C@H]2C)[C@@H]1C
inactive: outcome [5] | Potency [6] | Potency [7] | Potency [8] | Potency [9] | Potency [10] | Potency [12] | outcome [17] | outcome [18] | outcome [19]
active: Potency [1] 11 µM | Potency [2] 4.72 µM | Potency [3] 9.43 µM | Potency [4] 5.3 µM | Potency [11] 14.8 µM | Potency [13] 14.7 µM | Potency [14] 14.8 µM | Potency [15] 0.118 µM | Potency [20] 10.7 µM

C=C1C(=O)O[C@H]2C[C@H](C)[C@@H]3CC(=O)C(C)=C3[C@H](O)[C@H]12
inactive: Potency [1] | outcome [5] | Potency [7] | Potency [8] | Potency [10] | Potency [12] | outcome [17] | outcome [18] | outcome [19]
active: Potency [2] 13.3 µM | Potency [3] 13.3 µM | Potency [4] 18.8 µM | Potency [13] 18.6 µM | Potency [14] 13.2 µM | Potency [15] 23.5 µM | Potency [20] 21.4 µM

CC12C[C@]3(O)O[C@@H](O1)[C@]1(COC(=O)c4ccccc4)[C@@H]3CC21OC1OC(CO)C(O)C(O)C1O (some centres undefined)
inactive: Potency [1] | Potency [2] | Potency [3] | Potency [4] | outcome [5] | Potency [6] | Potency [7] | Potency [8] | Potency [9] | Potency [10] | Potency [11] | Potency [12] | Potency [13] | Potency [14] | Potency [15] | Potency [16] | outcome [17] | outcome [18] | outcome [19] | Potency [20]
